Measured values published in PubChem BioAssay AID1259343 (VanderVen Lab, College of Veterinary Medicine, Cornell …, 2017).
Among all 6,200 compounds or so, about 2,900 (47%) were called active. Rule as the data show it: active = inhibition above about 50%; inactive = the rest. The set was probably picked from earlier hits. This is one part of the list.

Test: Mycobacterium tuberculosis growth inhibition, primary screen (AID 1259343)
Conditions: inhibition: at 10 µM, hits give high values; outcome: 10 uM

| Compound | inhibition |
| --- | --- |
| CN(Cc1cccc(C#N)c1)C(=O)c1cc2c(s1)CCCCCC2 | 30.1% (inactive) |
| N#Cc1ccccc1CNc1ccc(Br)cc1F | -19.6% (inactive) |
| O=C(Cc1cc(-c2cc3ccccc3o2)on1)NCCCc1ccccc1 | 93.4% (active) |
| CCCc1cc(=O)[nH]c(-n2nc(C)cc2NC(=O)c2cc(C(F)(F)F)cc(C(F)(F)F)c2)n1 | 13.6% (inactive) |
| COc1ccc(C(=O)C=Cc2cccc(O)c2)cc1F | 87.2% (active) |
| c1cnn(-c2cncc(NCC3CCCCCCC3)n2)c1 | 49.9% (inactive) |
| CC(C)Sc1n[nH]c(=S)s1 | -48.8% (inactive) |
| N#Cc1ccc(OS(=O)(=O)c2ccc(F)cc2)cc1 | 29.4% (inactive) |
| COc1cccc(-c2ccc(NC(=O)C3CCCN(Cc4cccc(O)c4)C3)cc2)c1 (configuration not stated) | 70.1% (active) |
| O=C1OC2(CCCCC2)OC(=O)C1=CNc1ccc2ccccc2c1 | 48.9% (inactive) |
| Cc1cc(NC(=O)c2cc(Cl)ccc2Cl)n(-c2nc3c(c(=O)[nH]2)CCC3)n1 | 37.1% (inactive) |
| CS(=O)(=O)c1nnnn1-c1ccccc1Cl | 95.7% (active) |
| CC(C)(Cc1ccc2ccccc2c1)NC[C@@H](O)COc1cccc(Cl)c1C#N | 87.4% (active) |
| COc1c(N2CCNC(C)C2)c(F)cc2c(=O)c(C(=O)O)cn(C3CC3)c12 (configuration not stated) | 98% (active) |
| CCc1ccc(N2C(=O)C3N=NN(Cc4ccc(C)cc4)C3C2=O)cc1 (configuration not stated) | 60.1% (active) |
| COc1cc(/C=C/C(=O)Nc2cc(C)nn2-c2nc3c(c(=O)[nH]2)CCC3)cc(OC)c1OC | 2.27% (inactive) |
| Cc1nc2cc(OCc3cc(C(=O)NCc4cc(F)ccc4C)no3)ccc2s1 | 22.2% (inactive) |
| O=C(Cc1cc(-c2ccc(F)cc2)on1)N1CCCc2ccccc21 | 56.2% (active) |
| CCc1nn2c(NCCOC)cc(C)nc2c1-c1ccccc1 | 32.2% (inactive) |
| NC(Cc1ccc(F)cc1)c1csc(Nc2nccc(C(F)(F)F)n2)n1 (configuration not stated) | 66.7% (active) |
| c1ccc(-c2cc(-c3ccccc3)on2)cc1 | 46.9% (inactive) |
| Cc1c(C(=O)NCc2ccc(C(F)(F)F)cc2)sc(=O)n1Cc1ccc(F)cc1 | 20.5% (inactive) |
| OC1(c2ccccc2)CC(=NC2=NN(c3ccccc3)CC2)C=C1c1ccccc1 (configuration not stated) | 84% (active) |
| Cc1nn2c(=O)[nH]c(SCc3cccnc3)nc2c1-c1ccccc1 | 33.2% (inactive) |
| CCc1cc2c(N3CCCCC3)ncnc2s1 | 46.7% (inactive) |
| COC(=O)c1ccc(C=Cc2ccc3cccc(O)c3n2)cc1 | 63.1% (active) |

| Compound | inhibition |
| --- | --- |
| N#CSc1ccc(NS(=O)(=O)c2ccc(Cl)cc2)c(Cl)c1 | 79.8% (active) |
| CC(C)c1cnc(COc2ccc(Br)nc2)o1 | 38.6% (inactive) |
| CCOC(=O)Cn1c(=NC(=O)c2ccccc2[N+](=O)[O-])sc2cc(C(C)C)ccc21 | 3.22% (inactive) |
| O=S(=O)(c1cccs1)n1nnc2ccccc21 | 52.1% (active) |
| CC(C)(C)c1ccc(C(=O)Nc2nnc(-c3cccnc3)o2)cc1 | 97.4% (active) |
| CCc1cc(OCc2ccc(C(N)=O)cc2)ccc1Cl | -54% (inactive) |
| C=CCN(c1ccccc1)S(=O)(=O)c1ccc(Br)cc1Cl | 27.3% (inactive) |
| CCCc1nc(N2C[C@@H]3[C@H](C2)[C@H]2CC[C@@H]3O2)no1 | -30.4% (inactive) |
| O=S(=O)(Nc1ccc(Br)c(C(F)(F)F)c1)c1ccc(F)cc1 | 81.1% (active) |
| Cc1ccc(Cl)cc1Nc1ncccc1C(=O)N[C@H]1C[C@H]2CC[C@@H]1C2 | 9.89% (inactive) |
| Cc1nc(Cl)sc1S(=O)(=O)NCC(C)c1ccccc1 (configuration not stated) | 24.9% (inactive) |
| CCCCC(CC)COCCCNC(=O)c1ccc(-c2ccc3c(c2)OCO3)s1 (configuration not stated) | 89.3% (active) |
| O=C(CCc1nnc(Cc2ccc(-c3ccccc3)cc2)o1)NCCc1ccccn1 | 50.7% (active) |
| O=C(NCc1cc(Br)cs1)c1ccc(Cl)o1 | 37.9% (inactive) |
| O=C(Nc1cccc(-c2cccc(F)c2)c1)C1CCN(CC2CCOC2)CC1 (configuration not stated) | 19.5% (inactive) |
| CC(=NOCc1cccc(CON=C(C)c2ccccc2)c1)c1ccccc1 | 86.9% (active) |
| Cc1ccc(C(=O)Nc2ccccc2SCC(F)(F)F)cc1 | 45.2% (inactive) |
| FC(F)(F)c1ccc(N2CCN(C(=S)NC3CC3)CC2)nc1 | -12.1% (inactive) |
| O=C(Nc1nc2c(Br)cccc2s1)Nc1c(F)cccc1F | 28.4% (inactive) |
| CC1CCCC(C)N1CCNc1ccc2c(-c3ccc(F)cc3)noc2n1 (configuration not stated) | 47.2% (inactive) |
| CC(NC(=O)c1scnc1Cl)c1ccccc1 (configuration not stated) | 8.26% (inactive) |
| c1ccc(CCCc2nnnn2CC2CCOC2)cc1 (configuration not stated) | 65.2% (active) |
| O=C(Nc1nc(-c2ccc(Br)cc2)cs1)c1cc(Cl)ccc1[N+](=O)[O-] | 94.8% (active) |
| CCC(C)[n+]1c(C)cc(C=C2Sc3ccccc3N2CC)cc1C (configuration not stated) | 84.5% (active) |
| N#CC(=Cc1ccncc1)c1nnc2n1CCCCC2 | -11% (inactive) |
| COc1ccc(NC(=O)c2c[nH]c3c(c(C)nn3-c3ccccc3)c2=O)cc1 | 67.8% (active) |

| Compound | inhibition |
| --- | --- |
| Cc1cc(C)c2nc(N3CCNCC3)sc2c1 | 97.1% (active) |
| CCc1cc(=O)[nH]c(-n2nc(C)cc2N)n1 | 83.4% (active) |
| CCCc1nc(N2CC[C@@H](c3ccc4ccccc4c3)[C@H](O)C2)no1 | 23% (inactive) |
| CCCC1CCCC(=C\c2ccc(OC)cc2)/C1=N\OC(=O)NCC (configuration not stated) | 57% (active) |
| C(=Nn1c(-c2ccccc2)csc1=NCCc1ccccc1)c1ccccn1 | 21.8% (inactive) |
| N#CC(=Cc1ccsc1)c1nc2ccccc2s1 | 11.6% (inactive) |
| O=C1OCC(CO)(CO)N=C1NNc1ccc(Cl)cc1 | 81.8% (active) |
| N#CC(C#N)=Cc1ccc(-c2ccc(F)cc2)o1 | -20.9% (inactive) |
| c1csc(-c2noc(CN3CCc4sccc4C3)n2)c1 | 46.9% (inactive) |
| Cc1sc2nc[nH]c(=S)c2c1C | 88.8% (active) |
| Cc1csc(NC(=O)C(C)Oc2cccc(Cl)c2)n1 (configuration not stated) | 81.2% (active) |
| CC(NC(=O)CN1CCCCC1)c1ccc(F)cc1F (configuration not stated) | 51.7% (active) |
| O=[N+]([O-])c1cnc(Nc2ccc(O)cc2)c([N+](=O)[O-])c1 | inactive |
| O=C(Nc1nccs1)C1CCN(c2ccc(C(F)(F)F)cn2)CC1 | 18.4% (inactive) |
| CN(CCNC(=O)C1(C)CC1(Cl)Cl)C1CC1 (configuration not stated) | -9.78% (inactive) |
| COC(=O)c1cccc(NC(=O)N2CCN(CCCOC(c3ccc(Cl)cc3)c3ccc(Cl)cc3)CC2)c1 | 13.4% (inactive) |
| CCOC(=O)C1(Cc2ccc(Cl)cc2)CCN(C(=O)Nc2ccc(Cl)cc2C)CC1 | 1.06% (inactive) |
| COc1ccccc1CC(=O)NC1CCSc2ccccc21 (configuration not stated) | -22.7% (inactive) |
| O=[N+]([O-])c1cnc2ccc3ccccc3c2c1 | 96.6% (active) |
| Cc1ccc(C(C)C)cc1S(=O)(=O)NCc1ccco1 | -19.8% (inactive) |
| COc1ccc(/C=C2\C=C(c3ccccc3)N(c3ccc4ccccc4c3)C2=O)cc1 | 74.9% (active) |
| CCOc1ccc(OCCCOc2cccc(C)c2C)cc1 | 73.5% (active) |
| COc1ccccc1/C=C/CN1CCCC(CCC(=O)Nc2cc(Cl)ccc2OC)C1 (configuration not stated) | 14.3% (inactive) |
| COC(=O)c1ccc(-c2noc(CN(C)Cc3cccc(-n4cccn4)c3)n2)cc1 | 50.6% (active) |
| COCCNCc1c(-c2ccccc2)noc1N(C)C1CCCCC1 | 82.5% (active) |
| COc1cc(NC(=O)CSc2ncnc3c2cnn3C)cc(OC)c1 | 35.5% (inactive) |

| Compound | inhibition |
| --- | --- |
| O=C(Nc1ccccn1)C1CCN(c2cccc(C(F)(F)F)n2)CC1 | 92.4% (active) |
| Cc1ccc(-c2noc(CN3CCCc4ccccc43)n2)cc1 | 101% (active) |
| O=C(O)c1cc2cc(Cl)sc2s1 | 37% (inactive) |
| Cc1ccc(OCC2CN(C(=O)COc3ccc(F)cc3)CCO2)cc1 (configuration not stated) | 82.5% (active) |
| COc1cc(C(=O)Nc2ccc(-c3cnco3)cc2)ccc1C | 49.6% (inactive) |
| C=CCN(CC=C)C(=S)NC(=O)c1ccc(C)cc1 | 98.4% (active) |
| COc1ccccc1-c1noc(CSc2nc3ccccc3o2)n1 | 89.1% (active) |
| COc1ccc(-c2csc(-n3[nH]c(C)c(N=Nc4nccs4)c3=O)n2)cc1 | 98.8% (active) |
| O=C(NCCCc1ccccc1)c1cc(=O)c(OCc2ccc(F)cc2)co1 | 99.9% (active) |
| Cc1nn(C(C)(C)C)c(C)c1C(=O)NCC1CCCCCCC1 | 80.2% (active) |
| Cc1ccc(-c2ccsc2C(=O)NS(=O)(=O)N2CCCCC2)cc1 | 20.7% (inactive) |
| CC(Cc1ccccc1Cl)NC(=O)c1ccccn1 (configuration not stated) | 70.5% (active) |
| COc1cccc(Nc2ccc3c(-c4ccccc4)noc3n2)c1OC | 70.1% (active) |
| CC(C(=O)NCc1cccs1)S(=O)(=O)c1ccc(C(F)(F)F)cn1 (configuration not stated) | 14.3% (inactive) |
| CC(C)(C(=O)Nc1ccc(F)cc1)c1ccc2c(c1)OCCO2 | 57.4% (active) |
| C=CCSc1nnc(-c2sc3ccccc3c2Cl)o1 | 66.8% (active) |
| Cc1csc2nc(CNc3cccc(C#Cc4cccs4)c3)cc(=O)n12 | 60.6% (active) |
| O=C(C(Br)=CNc1ccc(Cl)c(Cl)c1)C(F)(F)F | 87% (active) |
| O=[N+]([O-])c1cc(S(=O)(=O)Nc2cc(Cl)ccc2F)ccc1F | 47.3% (inactive) |
| Cc1nc(-n2nc(-c3ccco3)cc2NC(=O)c2c(F)cccc2F)[nH]c(=O)c1C | 99.8% (active) |
| COc1cc(C(=O)NS(=O)(=O)c2ccc(C#N)cc2)ccc1C | 21.9% (inactive) |
| c1ccc2[nH]c(CCC3CCCCC3)nc2c1 | -43.3% (inactive) |
| c1ccc(N2CCCC2)c(CNc2nc3ccccc3o2)c1 | 34.1% (inactive) |
| COC(=O)c1cnc(Nc2nc(C(N)Cc3ccc(Cl)cc3)cs2)nc1C(F)(F)F (configuration not stated) | 85.1% (active) |
